# Source: PubChem BioAssay
# INS promoter inh = TRM-6 insulin promoter activity inhibition | TRM-6 cells (human fetal islet line), insulin promoter-eGFP reporter, imaging; reporter expression induced with tamoxifen | inhibition, % at 2 µM | 130,000 compounds, 0.9% hits;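 active means inhibition above the mean plus 3 SD, with well images judged a real hit on visual review, cut at about 60% in these data, passing the limit was not always enough; inconclusive means inhibition over the cutoff but images rejected on review; inactive means inhibition not above the cutoff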
# ROMK mod = human ROMK K+ channel modulation, primary screen | B-score at 10 µM | 130,000 compounds, 2% hits | P48048 | Tet-inducible ROMK, thallium flux fluorescence; actives lie on both sides;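 active means signal ratio slope over the read window, or its plate-corrected B-score, at least 3 SD from the plate mean, either direction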;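 further: B-score of the F/F0 ratio slope over 7 to 12 s after thallium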
# Target sequence (P48048 whole entry, looked up): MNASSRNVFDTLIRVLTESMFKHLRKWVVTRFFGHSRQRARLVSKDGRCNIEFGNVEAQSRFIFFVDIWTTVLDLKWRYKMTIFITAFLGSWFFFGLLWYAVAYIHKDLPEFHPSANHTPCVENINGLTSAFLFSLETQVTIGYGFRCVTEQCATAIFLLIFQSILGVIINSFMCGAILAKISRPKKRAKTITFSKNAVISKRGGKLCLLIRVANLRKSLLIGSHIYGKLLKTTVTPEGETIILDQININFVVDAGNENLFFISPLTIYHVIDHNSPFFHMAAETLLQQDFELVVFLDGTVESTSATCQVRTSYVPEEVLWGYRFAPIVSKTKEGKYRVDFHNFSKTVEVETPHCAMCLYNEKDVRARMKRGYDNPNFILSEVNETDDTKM
# Tb hexokinase = blocks Trypanosoma brucei hexokinase 1 activity. inhibition, % at 10 µM. recombinant TbHK1, G6PDH-coupled NADH A340. AID 1430. 220,000 compounds, 0.11% hits;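 active means inhibition of 50% or more in the single-dose primary screen; inactive means inhibition below 50%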
# HSV replic up = HSV replication enhancement. HSV replication augmentation in cells, fold increase. maximum fold increase. 220,000 compounds, 0.005% hits. AID 1956; in the data active means maximum fold increase above about 1.5; inconclusive means no clear call, values can overlap the other calls; tested in PC3 cells
# Insulin prom up = MIN6 insulin promoter up-regulation; MIN6 insulin promoter-GFP reporter, high-content imaging; stronger effect = higher value; z-score at 5 µM; 190,000 compounds, 0.3% hits; AID 1625;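 active means z-score above 3 at 5 µM with at least 500 cells counted in the well; inconclusive means wells under 500 cells, flagged as cytotoxic or low count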
# ROMK hit retest = confirmation of human ROMK potassium channel modulators; normalized thallium flux (F/F0 slope) at 10 µM; shares compounds with ROMK mod; ROMK thallium flux, fluorescence ratio; stronger effect = lower value; 3,000 compounds, 54% hits; AID 1917;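 active means Flux at 10 µM at least 3 SD below or above vehicle control mean in one or both replicates; inconclusive means no clear call, values can overlap the other calls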
# * = called active by the depositor; i = inactive; ? = inconclusive; . = no result shown. This excerpt belongs to a sample that is enriched for hits.
SMILES,INS promoter inh,ROMK mod,Tb hexokinase,HSV replic up,Insulin prom up,ROMK hit retest
Cc1noc(NS(=O)(=O)c2ccc(N/C=C\C(=O)c3ccc(Br)cc3)cc2)c1C,7,6*,-31,i,0.6,0.099*
COc1ccc2c(c1)c(C(O)CN1CCN(Cc3ccc4c(c3)OCO4)CC1)c(C)n2C (stereo not given),-223,.,-3,i,0.24,.
CC(C)C1CC(CCNCc2ccc(N(C)C)cc2)(c2ccccc2)CCO1 (stereo not given),.,.,8,i,-1.3,0.048*
Cc1ccc(C2=N/C(=C\c3c(C)nn(-c4ccccc4)c3N3CCCC3)C(=O)O2)cc1,-53,-0.62,-22,i,0.13,.
Cc1[nH]n(-c2ccc(Cl)c(Cl)c2)c(=O)c1CCO,.,1,-9,i,-0.43,.
C=CCNc1sc(C(=O)c2ccc(Br)s2)c(N)c1C#N,.,-3.6*,-20,i,.,0.056*
CC1CCN(CCCn2c(=S)[nH]c3c(sc4ccccc43)c2=O)CC1,.,0.83,-10,i,.,.
Cc1nn(-c2ccccc2)c(N2CCCC2)c1/C=C1\N=C(c2ccc(F)cc2)OC1=O,33,-1.5*,-11,i,-0.03,0.066*
Cc1ccc(NC(=O)c2ccc(NCc3ccc(F)cc3)nc2)cc1,.,0.48,-5,i,-0.34,.
CC(=O)N/N=C/c1cc(C(C)(C)C)cc(/C=N/NC(C)=O)c1O,.,-3*,-3,?,.,0.055*
CCOC(=O)CSc1nc(Cc2ccccc2)nc2ccccc12,.,-0.32,-4,i,-0.01,.
O=C1CCC(c2ccccc2)(c2ccccc2)CC1,.,.,6,i,0.19,.
COc1cccc(-n2nnnc2S(C)(=O)=O)c1,54,-3.5*,-3,i,.,0.063*
CCOC(=O)C(C)Oc1cccc2c(=O)n(CC(=O)NCc3ccco3)ccc12 (stereo not given),.,.,-11,i,-0.54,0.086
COc1ccc(NC(=S)N(CCCN2CCN(C)CC2)Cc2cccs2)cc1,13,0.53,0,i,0.18,.
CCn1c(O)c(/C=C/C=C/C=Nc2ccccc2)sc1=S,-61,0.27,-5,i,0.09,.
N#C/C(=C\c1cccc([N+](=O)[O-])c1)C(=O)NCc1cccnc1,-37,.,-4,i,-0.18,0.022*
COc1ccc2c(c1OC)C(=O)N(c1ccc(C)cc1)C2,.,-0.32,-13,i,0.53,.
C/C=C/c1c(F)c(F)c(Oc2ccc(C(=O)O)cc2)c(F)c1F,41,3.8*,0,i,.,0.09
COc1cc(OC)c(S(=O)(=O)NC(C)C)cc1C(=O)O,.,.,-2,i,-0.08,.
Clc1ccc(CN2CCC(c3nc4ccc(Cl)cc4[nH]3)CC2)cc1,-20,.,-4,.,-0.22,0.063*
O=C(Nc1ccccc1)c1ccccc1NS(=O)(=O)c1ccc(Cl)s1,-21,.,-4,i,-3.5,.
Cc1cc(C)c(OCC(=O)Nc2cccc(NC(=O)c3ccco3)c2)c(Br)c1,-13,-0.99,1,i,-0.8,.
CC(NC(=O)c1cc(Br)ccc1Br)c1ccccc1 (stereo not given),.,0.017,-2,i,0.02,.
Cc1oc(-c2ccccc2F)nc1CN1CCC(C(=O)NC2CCCCCCC2)CC1,.,-4.6*,-1,.,-0.77,0.058*
SMILES,INS promoter inh,ROMK mod,Tb hexokinase,HSV replic up,Insulin prom up,ROMK hit retest
Cc1nnc(-c2cnn(C)c2N)n1Cc1ccccc1,42,0.29,-11,i,.,.
O=c1[nH]c(Nc2ccc3c(c2)OCCO3)nnc1Cc1ccccc1,-45,-0.17,2,i,0.67,.
O=C1[C@H]2[C@H](C=CC[C@H]2C(=O)N2CCOCC2)CCN1Cc1ccccc1,.,.,.,i,.,.
CC(C(Sc1ccccc1N)c1ccccc1)[N+](=O)[O-] (stereo not given),.,-5.1*,-12,i,-2.6,0.042*
Fc1cccc(Cc2noc(CN3CCCCC3c3ccccn3)n2)c1 (stereo not given),19,1.9,-2,i,-0.25,.
O=[N+]([O-])/C=C\c1ccc(N2CCCC2)c(F)c1,-77,.,1,.,-1.5,0.042*
O=C(COc1ccccc1C(=O)O)Nc1nc2ccc([N+](=O)[O-])cc2s1,.,.,-15,i,0.09,.
Cc1cc(C2(c3ccc(O)c(C)c3)OC(=O)c3ccccc32)ccc1O,33,-1.2,-8,i,-0.11,0.073
CCc1ccc(OCc2cnc(Cl)s2)cc1,-46,0.37,3,i,0.11,.
